# Measured values taken from PubChem BioAssay (NCI).
# The panel holds about 79,000 compounds, 15% with a hit somewhere; the sample as a whole holds those more often. A number with no mark means an inactive call. Active and inactive are the calls of the source. Cut-off read from the data, not from the text of the source: active = growth inhibition above about 70%; inactive = the rest.
# How the values were obtained:
# [1] = NCI Yeast Anticancer Drug Screen. Data for the rad52 strain (AID 147);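 note: 0% = growth of vehicle-treated control cultures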; details: S. cerevisiae rad52 mutant growth inhibition, stronger effect = higher value
# Outline: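 Read-out: growth inhibition versus vehicle-treated controls. Cells were a DNA repair-deficient yeast strain treated with compounds.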
# [2] = NCI Yeast Anticancer Drug Screen. Data for the wt1 strain (AID 149);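 note: 0% = growth of vehicle-treated wt1 cultures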; details: S. cerevisiae wt1 strain (SPY 50644) growth inhibition, stronger effect = higher value
# Outline: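 Each compound is tested on wt1 yeast and the loss of growth versus vehicle gives the inhibition value.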
# [3] = NCI Yeast Anticancer Drug Screen. Data for the rad50EPP+ strain (AID 151);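 note: 0% = growth of vehicle-treated control cultures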; details: S. cerevisiae rad50 mutant strain, stronger effect = higher value
# Outline: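 Growth inhibition read against vehicle controls in rad50EPP+ yeast, a strain altered in DNA damage repair, after compound exposure.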
# [4] = NCI Yeast Anticancer Drug Screen. Data for the mgt1 strain (AID 153); details: S. cerevisiae mgt1 mutant growth inhibition, stronger effect = higher value
# Outline: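 mgt1 yeast grown with test compound; read-out is growth inhibition versus vehicle-treated cultures.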
# [5] = NCI Yeast Anticancer Drug Screen. Data for the rad50 strain (AID 155);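 note: 0% = growth of vehicle-only cultures of the same strain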; details: S. cerevisiae rad50 strain growth inhibition, stronger effect = higher value
# Outline: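 Vehicle-treated cultures provide the reference for the growth inhibition reported for compound-exposed, repair-deficient yeast.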
# [6] = NCI Yeast Anticancer Drug Screen. Data for the mec2-1 strain (AID 157); details: S. cerevisiae mec2-1 strain, stronger effect = higher value
# Outline: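 Yeast mec2-1 mutant treated with compound. Readout: growth inhibition vs vehicle controls.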
# [7] = NCI Yeast Anticancer Drug Screen. Data for the rad14 strain (AID 159);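 note: 0% = growth of vehicle-treated control cultures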; details: S. cerevisiae rad14 strain growth inhibition, stronger effect = higher value
# Outline: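 Inhibition of growth is reported for a repair-deficient yeast mutant following compound treatment, calculated relative to cultures that received vehicle.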
# [8] = NCI Yeast Anticancer Drug Screen. Data for the sgs1 mgt1 strain (AID 161);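 note: 0% = growth of cultures given vehicle only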; details: S. cerevisiae sgs1 mgt1 strain, stronger effect = higher value
# Outline: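 Test agents were incubated with a DNA-repair-mutant yeast strain. Growth was then read and compared against vehicle-treated controls.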
# [9] = NCI Yeast Anticancer Drug Screen. Data for the CLN2oe strain (AID 163);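 note: 0% = growth of vehicle-only control cultures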; details: S. cerevisiae CLN2oe strain, stronger effect = higher value
# Outline: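 Read-out: yeast growth inhibition, expressed relative to vehicle-only controls. The strain bears an engineered cell-cycle alteration.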
# [10] = NCI Yeast Anticancer Drug Screen. Data for the cln2 rad14 strain (AID 165);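 note: 0% = growth equal to vehicle treated cultures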; details: S. cerevisiae cln2 rad14 strain, stronger effect = higher value
# Outline: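 cln2 rad14 yeast strain; compound exposure; growth inhibition read vs vehicle controls.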
# [11] = NCI Yeast Anticancer Drug Screen. Data for the bub3 strain (AID 167); details: S. cerevisiae bub3 mutant strain, stronger effect = higher value
# Outline: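 Mutant yeast screening strain plus compound; vehicle-treated cultures serve as the 0% inhibition reference.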
# [12] = NCI Yeast Anticancer Drug Screen. Data for the wt2 strain (AID 169); details: S. cerevisiae wt2 strain growth inhibition, stronger effect = higher value
# Outline: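 Read-out: growth inhibition versus vehicle-treated control cultures after compound exposure of the yeast strain.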
# [13] = NCI Yeast Anticancer Drug Screen. Data for the mlh1 strain (AID 171);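 note: 0% = growth of vehicle-treated control cultures of the same strain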; details: S. cerevisiae mlh1 strain growth inhibition, stronger effect = higher value
# Outline: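 Read-out: growth inhibition versus vehicle controls. Strain: engineered yeast with a defined DNA repair or cell cycle defect, compound-treated.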
# [14] = NCI Yeast Anticancer Drug Screen. Data for the sgs1 strain (AID 173);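 note: 0% = growth of vehicle-only control cultures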; details: S. cerevisiae sgs1 mutant, stronger effect = higher value
# Outline: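 Read-out: yeast growth inhibition relative to vehicle controls, following compound exposure of a strain with a defined DNA repair/cell cycle alteration.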
# [15] = NCI Yeast Anticancer Drug Screen. Data for the mlh1 rad18 strain (AID 175); details: S. cerevisiae mlh1 rad18 strain growth inhibition, stronger effect = higher value
# Outline: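 Yeast w/ defined DNA-repair lesions; compound exposure; growth vs vehicle controls → % inhibition.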
# [16] = NCI Yeast Anticancer Drug Screen. Data for the rad18 strain (AID 177); details: S. cerevisiae rad18 mutant growth inhibition, stronger effect = higher value
# Outline: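 Readout: growth inhibition vs vehicle controls. Cells: genetically altered yeast strain, DNA repair defect.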
# [17] = at 5.0 µM (retest, dose inferred, filed as 0.5)
# [18] = at 50.0 µM (retest, dose inferred, filed as 5.0)
compound,measurement,setting,value
COc1ccc(C(C#N)=C2C=CC(=NO)C=C2)cc1,growth inhibition,[1]; at 1.2 µM,11%
same,growth inhibition,[1]; at 3.7 µM,34%
same,growth inhibition,[1]; at 11.0 µM,89% (active)
same,growth inhibition,[1]; at 33.0 µM,96% (active)
same,growth inhibition,[1]; at 100.0 µM,96% (active)
same,growth inhibition,[2]; at 1.2 µM,-1%
same,growth inhibition,[2]; at 3.7 µM,-2%
same,growth inhibition,[2]; at 11.0 µM,14%
same,growth inhibition,[2]; at 33.0 µM,96% (active)
same,growth inhibition,[2]; at 100.0 µM,97% (active)
same,growth inhibition,[3]; at 1.2 µM,42%
same,growth inhibition,[3]; at 3.7 µM,70% (active)
same,growth inhibition,[3]; at 11.0 µM,90% (active)
same,growth inhibition,[3]; at 33.0 µM,93% (active)
same,growth inhibition,[3]; at 100.0 µM,93% (active)
same,growth inhibition,[4]; at 1.2 µM,0%
same,growth inhibition,[4]; at 3.7 µM,18%
same,growth inhibition,[4]; at 11.0 µM,88% (active)
same,growth inhibition,[4]; at 33.0 µM,97% (active)
same,growth inhibition,[4]; at 100.0 µM,91% (active)
same,growth inhibition,[5]; at 1.2 µM,18%
same,growth inhibition,[5]; at 3.7 µM,38%
same,growth inhibition,[5]; [17],23%
same,growth inhibition,[5]; at 11.0 µM,81% (active)
same,growth inhibition,[5]; at 33.0 µM,96% (active)
same,growth inhibition,[5]; [18],62%
same,growth inhibition,[5]; at 50.0 µM,65.4%
same,growth inhibition,[5]; at 100.0 µM,95% (active)
same,growth inhibition,[6]; at 1.2 µM,1%
same,growth inhibition,[6]; at 3.7 µM,16%
same,growth inhibition,[6]; [17],-2%
same,growth inhibition,[6]; at 11.0 µM,96% (active)
same,growth inhibition,[6]; at 33.0 µM,97% (active)
same,growth inhibition,[6]; [18],25%
same,growth inhibition,[6]; at 50.0 µM,88.2% (active)
same,growth inhibition,[6]; at 100.0 µM,98% (active)
same,growth inhibition,[7]; at 1.2 µM,13%
same,growth inhibition,[7]; at 3.7 µM,19%
same,growth inhibition,[7]; at 11.0 µM,83% (active)
same,growth inhibition,[7]; at 33.0 µM,96% (active)
same,growth inhibition,[7]; at 100.0 µM,82% (active)
same,growth inhibition,[8]; [17],51%
same,growth inhibition,[8]; [18],79% (active)
same,growth inhibition,[8]; at 50.0 µM,87.7% (active)
same,growth inhibition,[9]; at 1.2 µM,7%
same,growth inhibition,[9]; at 3.7 µM,11%
same,growth inhibition,[9]; at 11.0 µM,58%
same,growth inhibition,[9]; at 33.0 µM,55%
same,growth inhibition,[9]; at 100.0 µM,68%
same,growth inhibition,[10]; [17],17%
same,growth inhibition,[10]; [18],41%
same,growth inhibition,[10]; at 50.0 µM,60.3%
same,growth inhibition,[11]; at 1.2 µM,-1%
same,growth inhibition,[11]; at 3.7 µM,7%
same,growth inhibition,[11]; [17],24%
same,growth inhibition,[11]; at 11.0 µM,22%
same,growth inhibition,[11]; at 33.0 µM,42%
same,growth inhibition,[11]; [18],82% (active)
same,growth inhibition,[11]; at 50.0 µM,85.8% (active)
same,growth inhibition,[11]; at 100.0 µM,72% (active)
same,growth inhibition,[12]; at 1.2 µM,-9%
same,growth inhibition,[12]; at 3.7 µM,42%
same,growth inhibition,[12]; at 11.0 µM,84% (active)
same,growth inhibition,[12]; at 33.0 µM,99% (active)
same,growth inhibition,[12]; at 100.0 µM,99% (active)
same,growth inhibition,[13]; at 1.2 µM,8%
same,growth inhibition,[13]; at 3.7 µM,29%
same,growth inhibition,[13]; at 11.0 µM,66%
same,growth inhibition,[13]; at 33.0 µM,97% (active)
same,growth inhibition,[13]; at 100.0 µM,95% (active)
same,growth inhibition,[14]; at 1.2 µM,5%
same,growth inhibition,[14]; at 3.7 µM,32%
same,growth inhibition,[14]; at 11.0 µM,87% (active)
same,growth inhibition,[14]; at 33.0 µM,99% (active)
same,growth inhibition,[14]; at 100.0 µM,98% (active)
same,growth inhibition,[15]; [17],48%
same,growth inhibition,[15]; [18],85% (active)
same,growth inhibition,[15]; at 50.0 µM,91.5% (active)
same,growth inhibition,[16]; at 1.2 µM,11%
same,growth inhibition,[16]; at 3.7 µM,38%
same,growth inhibition,[16]; at 11.0 µM,90% (active)
same,growth inhibition,[16]; at 33.0 µM,97% (active)
same,growth inhibition,[16]; at 100.0 µM,96% (active)
CC[C@@]1(OC(=O)CN(C)C)C(=O)OCc2c1cc1n(c2=O)Cc2cc3c(N)cccc3nc2-1,growth inhibition,[1]; at 1.2 µM,53%
same,growth inhibition,[1]; at 3.7 µM,75% (active)
same,growth inhibition,[1]; at 11.0 µM,88% (active)
same,growth inhibition,[1]; at 33.0 µM,93% (active)
same,growth inhibition,[1]; at 100.0 µM,95% (active)
same,growth inhibition,[2]; at 1.2 µM,0%
same,growth inhibition,[2]; at 3.7 µM,-2%
same,growth inhibition,[2]; at 11.0 µM,-1%
same,growth inhibition,[2]; at 33.0 µM,6%
same,growth inhibition,[2]; at 100.0 µM,25%
same,growth inhibition,[3]; at 1.2 µM,7%
same,growth inhibition,[3]; at 3.7 µM,22%
same,growth inhibition,[3]; at 11.0 µM,55%
same,growth inhibition,[3]; at 33.0 µM,77% (active)
same,growth inhibition,[3]; at 100.0 µM,87% (active)
same,growth inhibition,[4]; at 1.2 µM,-2%
same,growth inhibition,[4]; at 3.7 µM,0%
same,growth inhibition,[4]; at 11.0 µM,2%
same,growth inhibition,[4]; at 33.0 µM,20%
same,growth inhibition,[4]; at 100.0 µM,39%
same,growth inhibition,[5]; at 1.2 µM,68%
same,growth inhibition,[5]; at 3.7 µM,82% (active)
same,growth inhibition,[5]; [17],90% (active)
same,growth inhibition,[5]; at 11.0 µM,91% (active)
same,growth inhibition,[5]; at 33.0 µM,94% (active)
same,growth inhibition,[5]; [18],90% (active)
same,growth inhibition,[5]; at 50.0 µM,-17.9%
same,growth inhibition,[5]; at 100.0 µM,95% (active)
same,growth inhibition,[6]; at 1.2 µM,0%
same,growth inhibition,[6]; at 3.7 µM,8%
same,growth inhibition,[6]; [17],22%
same,growth inhibition,[6]; at 11.0 µM,46%
same,growth inhibition,[6]; at 33.0 µM,88% (active)
same,growth inhibition,[6]; [18],22%
same,growth inhibition,[6]; at 50.0 µM,58.4%
same,growth inhibition,[6]; at 100.0 µM,96% (active)
same,growth inhibition,[7]; at 1.2 µM,2%
same,growth inhibition,[7]; at 3.7 µM,0%
same,growth inhibition,[7]; at 11.0 µM,4%
same,growth inhibition,[7]; at 33.0 µM,19%
same,growth inhibition,[7]; at 100.0 µM,51%
same,growth inhibition,[8]; [17],14%
same,growth inhibition,[8]; [18],14%
same,growth inhibition,[8]; at 50.0 µM,6.05%
same,growth inhibition,[10]; [17],17%
same,growth inhibition,[10]; [18],17%
same,growth inhibition,[10]; at 50.0 µM,31.1%
same,growth inhibition,[11]; at 1.2 µM,-14%
same,growth inhibition,[11]; at 3.7 µM,-20%
same,growth inhibition,[11]; [17],6%
same,growth inhibition,[11]; at 11.0 µM,-3%
same,growth inhibition,[11]; at 33.0 µM,20%
same,growth inhibition,[11]; [18],6%
same,growth inhibition,[11]; at 50.0 µM,0.7%
same,growth inhibition,[11]; at 100.0 µM,59%
same,growth inhibition,[12]; at 1.2 µM,-2%
same,growth inhibition,[12]; at 3.7 µM,1%
same,growth inhibition,[12]; at 11.0 µM,3%
same,growth inhibition,[12]; at 33.0 µM,13%
same,growth inhibition,[12]; at 100.0 µM,32%
same,growth inhibition,[13]; at 1.2 µM,-1%
same,growth inhibition,[13]; at 3.7 µM,-2%
same,growth inhibition,[13]; at 11.0 µM,1%
same,growth inhibition,[13]; at 33.0 µM,28%
same,growth inhibition,[13]; at 100.0 µM,55%
same,growth inhibition,[14]; at 1.2 µM,0%
same,growth inhibition,[14]; at 3.7 µM,4%
same,growth inhibition,[14]; at 11.0 µM,17%
same,growth inhibition,[14]; at 33.0 µM,40%
same,growth inhibition,[14]; at 100.0 µM,64%
same,growth inhibition,[15]; [17],27%
same,growth inhibition,[15]; [18],27%
same,growth inhibition,[15]; at 50.0 µM,73.5% (active)
same,growth inhibition,[16]; at 1.2 µM,-18%
same,growth inhibition,[16]; at 3.7 µM,-5%
same,growth inhibition,[16]; at 11.0 µM,5%
same,growth inhibition,[16]; at 33.0 µM,19%
same,growth inhibition,[16]; at 100.0 µM,51%
